# Inconclusive results are not listed. Entries that show only a call come without a potency. Active and inactive are the calls of the source. Unless noted, calls follow the shape of the dose curve; as a rule, active = well fitted curve in the direction sought with a large enough effect; inconclusive = small, poorly fitted or top-dose-only effect, or another doubt; inactive = no such curve, though single readings can be large; an effect the other way counts as inactive or inconclusive.
# Test system: not listed separately
# Assay: Primary qHTS for small molecule stabilizers of the endoplasmic reticulum resident proteome: Secreted ER Calcium Modulated Protein (SERCaMP) assay (AID 1508630)
# Settings: SH-SY5Y GLuc-SERCaMP (Gaussia luciferase released on ER calcium loss) secretion, thapsigargin, luminescence; series mostly up to 38.4 µM
# Procedure, shortened: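 GLuc-SERCaMP-expressing SH-SY5Y cells, pretreated 16 h with compound, are challenged with thapsigargin to empty ER calcium stores; after 4 h, coelenterazine is added directly to the medium and luminescence is imaged.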
row,Compound,Potency
1,NC(=O)Cc1cccc(C(=O)c2ccccc2)c1N,inactive
2,CC(C)c1nc(CN(C)C(=O)N[C@H](C(=O)N[C@@H](Cc2ccccc2)C[C@H](O)[C@H](Cc2ccccc2)NC(=O)OCc2cncs2)C(C)C)cs1,inactive
3,CNC[C@@H](O)[C@@H](O)[C@H](O)[C@H](O)CO,inactive
4,CN(C)CCc1c[nH]c2ccc(Cn3cncn3)cc12,inactive
5,CC(=O)Nc1ccc(O)cc1,inactive
6,COCCCOc1ccnc(CS(=O)c2nc3ccccc3[nH]2)c1C (centres undefined),inactive
7,CCN(CC)C(=S)SSC(=S)N(CC)CC,inactive
8,Cc1cc(=O)oc2cc(O)ccc12,inactive
9,Cc1c(C(=O)NN2CCCCC2)nn(-c2ccc(Cl)cc2Cl)c1-c1ccc(Cl)cc1,inactive
10,O=c1cc(N2CCOCC2)oc2c(-c3ccccc3)cccc12,inactive
11,CN(c1nccc(=O)[nH]1)C1CCN(c2nc3ccccc3n2Cc2ccc(F)cc2)CC1,inactive
12,S=c1nc[nH]c2nc[nH]c12,inactive
13,O=C(OC1C[C@H]2CC[C@@H](C1)[N+]21CCCC1)C(O)(c1ccccc1)c1ccccc1 (some centres undefined),inactive
14,C[C@H](Cn1cnc2c(N)ncnc21)OCP(=O)(O)O,inactive
15,COC(=O)N[C@H](C(=O)N[C@@H](Cc1ccccc1)[C@@H](O)CN(Cc1ccc(-c2ccccn2)cc1)NC(=O)[C@@H](NC(=O)OC)C(C)(C)C)C(C)(C)C,inactive
16,CN1C(C(=O)Nc2ccccn2)=C(O)c2sccc2S1(=O)=O,inactive
17,COc1cc(Nc2c(C#N)cnc3cc(OCCCN4CCN(C)CC4)c(OC)cc23)c(Cl)cc1Cl,inactive
18,OC(CN1CCN(c2cccc(Cl)c2)CC1)C(c1ccccc1)c1ccccc1 (centres undefined),inactive

# Test system: not listed separately
# Assay: A High-Content qHTS Against Drug Library for the Identification of Small Molecules that Inhibit DYT1 Early Onset Primary Dystonia-Associated Cell Pathology (AID 1645839; calls by dose curve; also: potency is read from the fitted curve at half-maximal effect)
# Settings: HEK293 Flp-In EGFP-delE TorsinA, punctate imaging, 48 h; series mostly up to 46.1 µM
# Procedure, shortened: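 Flp-In T-REx 293 cells with tetracycline-inducible EGFP-delE hTOR1A (WT EGFP-hTOR1A as reference), 800 cells/well; compound added with tetracycline, 48 h at 37 C. Fixed, permeabilized cells imaged; %pathology (punctate TorsinA) primary, cell count counterscreen.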
row,Compound,Potency
1,O=C(O)c1cc(=O)c2c(OCC(O)COc3cccc4oc(C(=O)O)cc(=O)c34)cccc2o1,inactive
2,O=C(O)c1cn(-c2ccc(F)cc2)c2cc(N3CCNCC3)c(F)cc2c1=O,inactive
3,CC1=C(C(=O)O)N2C(=O)[C@@H](NC(=O)[C@H](N)C3=CCC=CC3)[C@H]2SC1,inactive
4,Cc1ccc(C)c(OCCCC(C)(C)C(=O)O)c1,inactive
5,CCCOc1ccc2nc(NC(=O)OC)[nH]c2c1,inactive
6,CC1(C)NC(=O)N(c2ccc([N+](=O)[O-])c(C(F)(F)F)c2)C1=O,inactive
7,C=CCc1cc(OC)c(O)c(C(=O)NCCO)c1,inactive
8,c1cnc2cc3c(cc2n1)C1CNCC3C1,inactive
9,CCC[C@@H]1C[C@@H](C(=O)N[C@@H]([C@H]2O[C@H](SC)[C@H](O)[C@@H](O)[C@H]2O)[C@@H](C)O)N(C)C1,inactive
10,NNc1nncc2ccccc12,inactive
11,NC(=O)Cc1cccc(C(=O)c2ccccc2)c1N,inactive
12,CC(=O)Nc1ccc(O)cc1,inactive
13,COCCCOc1ccnc(CS(=O)c2nc3ccccc3[nH]2)c1C (centres undefined),inactive
14,CCN(CC)C(=S)SSC(=S)N(CC)CC,10 µM (active)
15,O=C(O)c1cccc(-c2noc(-c3ccccc3F)n2)c1,inactive
16,Cc1cc(=O)oc2cc(O)ccc12,inactive
17,CN(c1nccc(=O)[nH]1)C1CCN(c2nc3ccccc3n2Cc2ccc(F)cc2)CC1,inactive
18,S=c1nc[nH]c2nc[nH]c12,inactive
19,O=C(OC1C[C@H]2CC[C@@H](C1)[N+]21CCCC1)C(O)(c1ccccc1)c1ccccc1 (some centres undefined),inactive
20,COC(=O)N[C@H](C(=O)N[C@@H](Cc1ccccc1)[C@@H](O)CN(Cc1ccc(-c2ccccn2)cc1)NC(=O)[C@@H](NC(=O)OC)C(C)(C)C)C(C)(C)C,inactive
21,CN1C(C(=O)Nc2ccccn2)=C(O)c2sccc2S1(=O)=O,inactive
22,COc1cc(Nc2c(C#N)cnc3cc(OCCCN4CCN(C)CC4)c(OC)cc23)c(Cl)cc1Cl,10 µM (active)

# Biological target: Cytochrome P450 2D6 (Homo sapiens) (UniProt P10635)
# Assay: Cytochrome P450 family 2 subfamily D member 6 (CYP2D6) small molecule antagonists: luciferase biochemical (cell-free) qHTS assay (AID 1645840; active = well fitted curve in the direction sought with a large enough effect in the repeat runs; an effect the other way counts as inactive or inconclusive; also: nearly all actives have a fitted effect of over 55% in size; also: potency is read from the fitted curve at half-maximal effect)
# Settings: P450-Glo CYP2D6 enzyme, luciferin luminescence, 1 h; series mostly up to 57.4 µM
# Procedure, shortened: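 P450-Glo luminescent screen: recombinant CYP2D6 enzyme–proluciferin substrate mix preincubated with compound 10 min at room temperature, then NADPH regeneration added for 1 h at room temperature. Detection reagent added for 20 min; luciferin light read as relative luminescence units.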
# Sequence of Cytochrome P450 2D6 (Homo sapiens) (P10635 whole entry, looked up): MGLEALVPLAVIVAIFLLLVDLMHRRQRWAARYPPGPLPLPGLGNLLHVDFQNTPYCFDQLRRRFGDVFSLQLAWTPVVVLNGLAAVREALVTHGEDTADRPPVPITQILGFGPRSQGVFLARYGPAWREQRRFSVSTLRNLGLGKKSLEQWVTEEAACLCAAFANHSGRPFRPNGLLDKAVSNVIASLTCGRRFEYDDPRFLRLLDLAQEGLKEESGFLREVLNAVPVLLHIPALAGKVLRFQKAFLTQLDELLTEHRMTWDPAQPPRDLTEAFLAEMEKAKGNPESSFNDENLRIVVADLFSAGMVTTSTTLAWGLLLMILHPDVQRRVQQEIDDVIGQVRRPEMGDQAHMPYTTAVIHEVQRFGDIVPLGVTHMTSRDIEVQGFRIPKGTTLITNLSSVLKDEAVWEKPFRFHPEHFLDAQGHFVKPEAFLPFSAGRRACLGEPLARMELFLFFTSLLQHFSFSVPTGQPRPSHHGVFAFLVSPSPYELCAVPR
row,Compound,Potency
1,O=C(O)c1cc(=O)c2c(OCC(O)COc3cccc4oc(C(=O)O)cc(=O)c34)cccc2o1,inactive
2,O=C(O)c1cn(-c2ccc(F)cc2)c2cc(N3CCNCC3)c(F)cc2c1=O,inactive
3,Cc1cccc(C)c1OCC(=O)N[C@@H](Cc1ccccc1)[C@@H](O)C[C@H](Cc1ccccc1)NC(=O)[C@H](C(C)C)N1CCCNC1=O,13.8 µM (active)
4,CN1CCC(=C2c3ccccc3CCc3sccc32)CC1,1.1 µM (active)
5,CC1=C(C(=O)O)N2C(=O)[C@@H](NC(=O)[C@H](N)C3=CCC=CC3)[C@H]2SC1,inactive
6,Cc1ccc(C)c(OCCCC(C)(C)C(=O)O)c1,inactive
7,CCCOc1ccc2nc(NC(=O)OC)[nH]c2c1,inactive
8,CC1(C)NC(=O)N(c2ccc([N+](=O)[O-])c(C(F)(F)F)c2)C1=O,inactive
9,C=CCc1cc(OC)c(O)c(C(=O)NCCO)c1,inactive
10,c1cnc2cc3c(cc2n1)C1CNCC3C1,inactive
11,CCC[C@@H]1C[C@@H](C(=O)N[C@@H]([C@H]2O[C@H](SC)[C@H](O)[C@@H](O)[C@H]2O)[C@@H](C)O)N(C)C1,inactive
12,CN(C)c1ccc(O)c2c1C[C@H]1C[C@H]3[C@H](N(C)C)C(=O)C(C(N)=O)=C(O)[C@@]3(O)C(=O)C1=C2O,inactive
13,NNc1nncc2ccccc12,inactive
14,NC(=O)Cc1cccc(C(=O)c2ccccc2)c1N,inactive
15,CC(=O)Nc1ccc(O)cc1,inactive
16,COCCCOc1ccnc(CS(=O)c2nc3ccccc3[nH]2)c1C (centres undefined),inactive
17,CCN(CC)C(=S)SSC(=S)N(CC)CC,inactive
18,O=C(O)c1cccc(-c2noc(-c3ccccc3F)n2)c1,1.55 µM (active)
19,Cc1cc(=O)oc2cc(O)ccc12,inactive
20,CN(c1nccc(=O)[nH]1)C1CCN(c2nc3ccccc3n2Cc2ccc(F)cc2)CC1,12.3 µM (active)
21,S=c1nc[nH]c2nc[nH]c12,inactive
22,O=C(OC1C[C@H]2CC[C@@H](C1)[N+]21CCCC1)C(O)(c1ccccc1)c1ccccc1 (some centres undefined),6.17 µM (active)
23,CN1C(C(=O)Nc2ccccn2)=C(O)c2sccc2S1(=O)=O,inactive
24,COc1cc(Nc2c(C#N)cnc3cc(OCCCN4CCN(C)CC4)c(OC)cc23)c(Cl)cc1Cl,inactive

# From PubChem BioAssay (NCATS)
